Data reported in PubChem BioAssay (NCI).
The panel holds about 79,000 compounds, 15% with a hit somewhere; the sample as a whole holds those more often. Calls of active or inactive are those of the source. Rule as the data show it: active = growth inhibition above about 70%; inactive = the rest.

Columns and labels:
[1] = NCI Yeast Anticancer Drug Screen. Data for the rad52 strain (AID 147);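 also: 0% = growth of vehicle-treated control cultures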; settings: S. cerevisiae rad52 mutant growth inhibition, stronger effect = higher value
Method in brief: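 Screen used a yeast mutant impaired in DNA repair. After compound exposure, growth was measured. Values reflect inhibition compared with vehicle-treated cells.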

[2] = NCI Yeast Anticancer Drug Screen. Data for the wt1 strain (AID 149);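 also: 0% = growth of vehicle-treated wt1 cultures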; settings: S. cerevisiae wt1 strain (SPY 50644) growth inhibition, stronger effect = higher value
Method in brief: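 Using yeast strain wt1, compound-induced growth inhibition was determined against vehicle-treated cultures.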

[3] = NCI Yeast Anticancer Drug Screen. Data for the rad50EPP+ strain (AID 151);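 also: 0% = growth of vehicle-treated control cultures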; settings: S. cerevisiae rad50 mutant strain, stronger effect = higher value
Method in brief: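 Exposing the rad50EPP+ strain to each compound, growth was compared with vehicle-only cultures to give inhibition.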

[4] = NCI Yeast Anticancer Drug Screen. Data for the mgt1 strain (AID 153); settings: S. cerevisiae mgt1 mutant growth inhibition, stronger effect = higher value
Method in brief: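 Genetically defined yeast (mgt1) treated with compound; inhibition of growth expressed against vehicle-treated controls.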

[5] = NCI Yeast Anticancer Drug Screen. Data for the rad50 strain (AID 155);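 also: 0% = growth of vehicle-only cultures of the same strain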; settings: S. cerevisiae rad50 strain growth inhibition, stronger effect = higher value
Method in brief: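 Relative growth inhibition (compound vs vehicle) was measured in yeast with a defined repair-gene alteration.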

[6] = NCI Yeast Anticancer Drug Screen. Data for the mec2-1 strain (AID 157); settings: S. cerevisiae mec2-1 strain, stronger effect = higher value
Method in brief: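 Readout is yeast growth inhibition, normalised to vehicle-treated controls, in the mec2-1 strain exposed to compound.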

[7] = NCI Yeast Anticancer Drug Screen. Data for the rad14 strain (AID 159);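 also: 0% = growth of vehicle-treated control cultures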; settings: S. cerevisiae rad14 strain growth inhibition, stronger effect = higher value
Method in brief: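 Screen for anticancer potential: a yeast strain altered in DNA damage repair is grown with compound, and reduced growth is quantified against vehicle controls.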

[8] = NCI Yeast Anticancer Drug Screen. Data for the sgs1 mgt1 strain (AID 161);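 also: 0% = growth of cultures given vehicle only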; settings: S. cerevisiae sgs1 mgt1 strain, stronger effect = higher value
Method in brief: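 Percent growth inhibition was derived by comparing compound-exposed mutant yeast with vehicle-exposed cultures. The strain carries alterations in DNA damage repair.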

[9] = NCI Yeast Anticancer Drug Screen. Data for the cln2 rad14 strain (AID 165);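 also: 0% = growth equal to vehicle treated cultures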; settings: S. cerevisiae cln2 rad14 strain, stronger effect = higher value
Method in brief: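 Relative to vehicle controls, growth inhibition of compound-treated cln2 rad14 yeast was recorded.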

[10] = NCI Yeast Anticancer Drug Screen. Data for the bub3 strain (AID 167); settings: S. cerevisiae bub3 mutant strain, stronger effect = higher value
Method in brief: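 Screening used yeast with an engineered genetic alteration affecting cell cycle control. Compound-exposed cultures were compared with vehicle cultures, and reduced growth was taken as inhibition.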

[11] = NCI Yeast Anticancer Drug Screen. Data for the mlh1 strain (AID 171);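 also: 0% = growth of vehicle-treated control cultures of the same strain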; settings: S. cerevisiae mlh1 strain growth inhibition, stronger effect = higher value
Method in brief: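 Steps: expose the defined-mutant yeast strain to compound; expose a parallel culture to vehicle; measure growth; express compound effect as inhibition relative to the vehicle culture.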

[12] = NCI Yeast Anticancer Drug Screen. Data for the sgs1 strain (AID 173);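 also: 0% = growth of vehicle-only control cultures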; settings: S. cerevisiae sgs1 mutant, stronger effect = higher value
Method in brief: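 Treat defined-mutant yeast with compound; measure growth; calculate inhibition relative to vehicle-treated cells.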

[13] = NCI Yeast Anticancer Drug Screen. Data for the mlh1 rad18 strain (AID 175); settings: S. cerevisiae mlh1 rad18 strain growth inhibition, stronger effect = higher value
Method in brief: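 Test agents were incubated with a yeast strain of defined genotype (DNA damage repair defect). Inhibition of growth was derived by comparison with vehicle-exposed cultures.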

[14] = NCI Yeast Anticancer Drug Screen. Data for the rad18 strain (AID 177); settings: S. cerevisiae rad18 mutant growth inhibition, stronger effect = higher value
Method in brief: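 A genetically defined yeast mutant impaired in DNA damage repair was treated with test compounds, then its growth was measured against cultures receiving vehicle alone.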

[15] = NCI Yeast Anticancer Drug Screen. Data for the wt2 strain (AID 169);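 also: 0% = growth of vehicle-treated yeast cultures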; settings: S. cerevisiae wt2 strain growth inhibition, stronger effect = higher value
Method in brief: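 Values express reduction in yeast growth under compound treatment, referenced to vehicle-treated cells.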

[16] = at 5.0 µM (retest, dose inferred, filed as 0.5)
[17] = at 50.0 µM (retest, dose inferred, filed as 5.0)

Measured: growth inhibition

CC(C)CCCC(C)C1CCC2C3CCC4=CC(=O)/C(=C\O)CC4(C)C3CCC12C (stereo unspecified)
inactive: [1]; at 1.2 µM 1% | [1]; at 3.7 µM 2% | [1]; at 11.0 µM 3% | [1]; at 33.0 µM 6% | [1]; at 100.0 µM 25% | [2]; at 1.2 µM 1% | [2]; at 3.7 µM 1% | [2]; at 11.0 µM 2% | [2]; at 33.0 µM 3% | [2]; at 100.0 µM 16% | [3]; at 1.2 µM 2% | [3]; at 3.7 µM -2% | [3]; at 11.0 µM -6% | [3]; at 33.0 µM -8% | [3]; at 100.0 µM -4% | [4]; at 1.2 µM -1% | [4]; at 3.7 µM 1% | [4]; at 11.0 µM 1% | [4]; at 33.0 µM 0% | [4]; at 100.0 µM 6% | [5]; at 1.2 µM 1% | [5]; at 3.7 µM 0% | [5]; [16] 5% | [5]; at 11.0 µM -2% | [5]; at 33.0 µM 0% | [5]; [17] 47% | [5]; at 50.0 µM 15.9% | [5]; at 100.0 µM 21% | [6]; at 1.2 µM -2% | [6]; at 3.7 µM -6% | [6]; [16] 3% | [6]; at 11.0 µM -7% | [6]; at 33.0 µM -2% | [6]; [17] 45% | [6]; at 50.0 µM 6.2% | [6]; at 100.0 µM 22% | [7]; at 1.2 µM 1% | [7]; at 3.7 µM 2% | [7]; at 11.0 µM 3% | [7]; at 33.0 µM 7% | [7]; at 100.0 µM 20% | [8]; [16] 7% | [8]; [17] 48% | [8]; at 50.0 µM 14.9% | [9]; [16] 0% | [9]; [17] 26% | [9]; at 50.0 µM 48.5% | [10]; at 1.2 µM 4% | [10]; at 3.7 µM -1% | [10]; [16] 6% | [10]; at 11.0 µM -10% | [10]; at 33.0 µM -9% | [10]; [17] 54% | [10]; at 50.0 µM 47.8% | [10]; at 100.0 µM 21% | [11]; at 1.2 µM -1% | [11]; at 3.7 µM -2% | [11]; at 11.0 µM -3% | [11]; at 33.0 µM -2% | [11]; at 100.0 µM 15% | [12]; at 1.2 µM 0% | [12]; at 3.7 µM -1% | [12]; at 11.0 µM -1% | [12]; at 33.0 µM 3% | [12]; at 100.0 µM 29% | [13]; [16] 2% | [13]; [17] 52% | [13]; at 50.0 µM 26.1% | [14]; at 1.2 µM 3% | [14]; at 3.7 µM 3% | [14]; at 11.0 µM 2% | [14]; at 33.0 µM 6% | [14]; at 100.0 µM 28%

O=C(NNc1ccccc1)c1ccc(Cl)c(Cl)c1
inactive: [1]; at 1.2 µM -1% | [1]; at 3.7 µM 2% | [1]; at 11.0 µM 5% | [1]; at 33.0 µM 26% | [1]; at 100.0 µM 58% | [2]; at 1.2 µM 0% | [2]; at 3.7 µM -1% | [2]; at 11.0 µM 1% | [2]; at 33.0 µM 16% | [2]; at 100.0 µM 46% | [3]; at 1.2 µM -1% | [3]; at 3.7 µM 5% | [3]; at 11.0 µM 13% | [3]; at 33.0 µM 33% | [4]; at 1.2 µM -1% | [4]; at 3.7 µM -1% | [4]; at 11.0 µM 2% | [4]; at 33.0 µM 8% | [4]; at 100.0 µM 23% | [5]; at 1.2 µM 2% | [5]; at 3.7 µM 5% | [5]; [16] 4% | [5]; at 11.0 µM 11% | [5]; at 33.0 µM 21% | [5]; [17] -4% | [5]; at 50.0 µM 38.6% | [5]; at 100.0 µM 61% | [6]; at 1.2 µM -4% | [6]; at 3.7 µM -3% | [6]; [16] -9% | [6]; at 11.0 µM -5% | [6]; at 33.0 µM 2% | [6]; [17] 3% | [6]; at 50.0 µM 40.9% | [6]; at 100.0 µM 23% | [7]; at 1.2 µM -2% | [7]; at 3.7 µM -2% | [7]; at 11.0 µM 3% | [7]; at 33.0 µM 4% | [7]; at 100.0 µM 23% | [8]; [16] 5% | [8]; [17] 19% | [8]; at 50.0 µM 44.2% | [9]; [16] 31% | [9]; [17] 18% | [9]; at 50.0 µM 0.2% | [10]; at 1.2 µM -5% | [10]; at 3.7 µM -2% | [10]; [16] -5% | [10]; at 11.0 µM -7% | [10]; at 33.0 µM 2% | [10]; [17] 13% | [10]; at 50.0 µM 30.3% | [10]; at 100.0 µM 14% | [15]; at 1.2 µM 1% | [15]; at 3.7 µM -1% | [15]; at 11.0 µM 2% | [15]; at 33.0 µM 15% | [15]; at 100.0 µM 37% | [11]; at 1.2 µM -2% | [11]; at 3.7 µM -3% | [11]; at 11.0 µM -3% | [11]; at 33.0 µM 8% | [11]; at 100.0 µM 47% | [12]; at 1.2 µM -3% | [12]; at 3.7 µM -3% | [12]; at 11.0 µM -1% | [12]; at 33.0 µM 17% | [12]; at 100.0 µM 47% | [13]; [16] 6% | [13]; [17] 61% | [13]; at 50.0 µM 44.9% | [14]; at 1.2 µM 2% | [14]; at 3.7 µM 4% | [14]; at 11.0 µM 6% | [14]; at 33.0 µM 37%
active: [3]; at 100.0 µM 74% | [14]; at 100.0 µM 88%

COc1cc([C@@H]2c3cc4c(cc3[C@H](OC3OC5COC(C(C)C)OC5C(O)C3O)C3COC(=O)[C@@H]32)OCO4)cc(OC)c1O (stereo partly specified)
inactive: [1]; at 1.2 µM -10% | [1]; at 3.7 µM -17% | [1]; at 11.0 µM -26% | [1]; at 33.0 µM 35% | [2]; at 1.2 µM -25% | [2]; at 3.7 µM -31% | [2]; at 11.0 µM 12% | [2]; at 33.0 µM -18% | [2]; at 100.0 µM 9% | [3]; at 1.2 µM -15% | [3]; at 3.7 µM -19% | [3]; at 11.0 µM -46% | [3]; at 33.0 µM -41% | [3]; at 100.0 µM -37% | [4]; at 1.2 µM -31% | [4]; at 3.7 µM -8% | [4]; at 11.0 µM -32% | [4]; at 33.0 µM -29% | [4]; at 100.0 µM 22% | [5]; at 1.2 µM -22% | [5]; at 3.7 µM -32% | [5]; [16] 18% | [5]; at 11.0 µM -11% | [5]; at 33.0 µM 42% | [5]; at 50.0 µM 1.85% | [6]; at 1.2 µM 4% | [6]; at 3.7 µM 1% | [6]; [16] 9% | [6]; at 11.0 µM -17% | [6]; at 33.0 µM -5% | [6]; [17] 47% | [6]; at 50.0 µM 22.4% | [6]; at 100.0 µM 34% | [7]; at 1.2 µM -14% | [7]; at 3.7 µM -27% | [7]; at 11.0 µM -11% | [7]; at 33.0 µM -22% | [7]; at 100.0 µM 8% | [8]; [16] -1% | [8]; [17] 32% | [8]; at 50.0 µM 28.6% | [9]; [16] 10% | [9]; [17] 9% | [9]; at 50.0 µM 13.6% | [10]; at 1.2 µM -66% | [10]; at 3.7 µM -39% | [10]; [16] 10% | [10]; at 11.0 µM -50% | [10]; at 33.0 µM -63% | [10]; [17] 21% | [10]; at 50.0 µM 8.5% | [10]; at 100.0 µM -2% | [15]; at 1.2 µM -58% | [15]; at 3.7 µM -40% | [15]; at 11.0 µM -45% | [15]; at 33.0 µM -19%
active: [1]; at 100.0 µM 78% | [5]; [17] 96% | [5]; at 100.0 µM 82% | [15]; at 100.0 µM 83%
